Common to all, as to experiment: NCI-60 one-dose screen, 48 h (100 = growth as untreated, 0 = no growth, -100 = all killed)
Test [1] deals with T-47D breast. Particulars: 10 µM unless noted.
Test [2] concerns BT-549 breast. Particulars: 10 µM unless noted.
In test [3] the test system is MDA-MB-435 melanoma. To be noted: 10 µM unless noted.
In test [4] the test system is SW-620 colon. To be noted: 10 µM unless noted.
Test [5] deals with MCF7 breast. Particulars: 10 µM unless noted.
The test system of test [6] is HCT-116 colon. To be noted: 10 µM unless noted.
Test [7] concerns KM12 colon. Particulars: 10 µM unless noted.
Test [8] deals with HCC-2998 colon. Particulars: 10 µM.

About 83,000 compounds went through this panel and 20% of them were active in at least one assay; those are over-represented in the sample as a whole.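 Step 1: grow cells in 96-well plates. Step 2: add test compound at a single concentration. Step 3: incubate 48 h. Step 4: record percent growth.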 Unmarked numbers belong to inactive results. Active and inactive are the calls of the source. Rule for the calls: active = growth percent below 10; inactive = the rest.

Consider `O=c1[nH]c([C@@H]2CCCN2)nc2c1oc1ccc(Cl)cc12`, for which the growth in test [1] was 56.4%; in test [2] it was 58.5%; in test [3], 73.3%; in test [4], 22.7%; in test [5] it was 49.2%; in test [6], 33.6%. The growth in test [7] is 31.6%.

Consider `Cc1nn(-c2ccccc2)c2c1N=c1s/c(=C\c3cn(-c4ccccc4)nc3-c3ccc(Cl)cc3)c(=O)n1C(C)N2` (stereo not drawn), for which the growth in test [1] was 103%; in test [2], 105%; in test [3], 88.6%; in test [4], 103%; in test [5], 90.6%; in test [6], 75.2%. Moreover, the growth in test [7] was 91.8%.

In the case of `Cc1cn(-c2cc(NC(=O)c3ccc(C)c(Nc4nccc(-c5cnccn5)n4)c3)cc(C(F)(F)F)c2)cn1`, the growth is 66.7% in test [1]; 98.8% in test [2]; 23.2% in test [3]; 75.5% in test [4]; 69% in test [5]; 42.6% in test [6]. For the same compound, the growth in test [7] is 46.4%.

Consider `CCc1cc2c(c3ccc(C(=O)CBr)cc13)CCCC2`, for which the growth in test [1] was 71.2%; in test [2] it was 80.3%; in test [3] it was 107%; in test [4], 111%; in test [5] it was 93.1%; in test [8] it was 103%. The growth in test [7] is 103%.

Turning to `O=C(Nc1ccc(C2=NCCCN2)cc1)c1ccc(C(=O)Nc2ccc(C3=NCCCN3)cc2)nc1`, the growth is 97.3% in test [1]; 106% in test [2]; 117% in test [3]; 104% in test [4]; 98% in test [5]; 93.2% in test [6]. Moreover, the growth in test [7] was 112%.

Turning to `C=CCN1C(=O)c2cccc3c(-c4ccc5c(c4)ncn5C4CCCCC4)ccc(c23)C1=O`, the growth in test [1] is 11.2%; in test [2], 17%; in test [3], 39.4%; in test [4] it was 86.3%; in test [5], 37.6%; in test [8], 75.2%. Also, the growth in test [7] was 49.4%.

For `CCN(CC)CCNc1ccc(N=Nc2cnc3ccccc3c2)c2ccccc12`, the growth in test [1] was -38.8% (active); in test [2], 27.5%; in test [3], -33.2% (active); in test [4], -84.4% (active); in test [5], -79.2% (active); in test [8], -95.4% (active). Further, in test [7], the growth is -87.3% (active).

Turning to `Cc1cc2c(-c3nc4ccccn4c3Nc3cccc4ccccc34)c(O)c(O)cc2c(O)c1-c1c(C)cc2c(-c3nc4ccccn4c3Nc3cccc4ccccc34)c(O)c(O)cc2c1O`, the growth in test [1] was 15.5%; in test [2], 27.9%; in test [3], 21.6%; in test [4] it was 23.9%; in test [5], 14.7%; in test [8], 41.8%. The growth in test [7] is 20.1%.

Regarding `CCN(CC)Cc1cc(Nc2cc(C(F)(F)F)c(C#N)c3nc4ccccc4n23)ccc1O`, the growth is -1.95% (active) in test [1]; 8.37% (active) in test [2]; 16.9% in test [3]; 14.7% in test [4]; 8.72% (active) in test [5]; 20.2% in test [8]. The growth in test [7] was 10.8%.

As to `COC(=O)CCCNc1c(-c2c(O)c(O)cc3c(O)c(-c4c(C)cc5c(-c6nc7ccccn7c6NCCCC(=O)OC)c(O)c(O)cc5c4O)c(C)cc23)nc2ccccn12`, the growth was 26.1% in test [1]; 16% in test [2]; 20.7% in test [3]; 60.1% in test [4]; 18.2% in test [5]; 71.6% in test [8]. Also, the growth in test [7] was 31.8%.

Take `C=CC(=O)N1CCC[C@H](n2c(=O)n(-c3ccc(Oc4ccccc4)cc3)c3c(N)ncnc32)C1`: the growth in test [1] was 37.7%; in test [2] it was 91.9%; in test [4] it was 97.4%; in test [5], 86.5%; in test [6] it was 74%; in test [8], 100%. The growth in test [7] is 92.1%.

Regarding `Cc1ccc(Nc2nccc(N(C)c3ccc4c(C)n(C)nc4c3)n2)cc1S(N)(=O)=O`, the growth in test [1] is 4.07% (active); in test [2], 25.8%; in test [4], 19.3%; in test [5], 32.3%; in test [6] it was 3.7% (active); in test [8] it was -5.85% (active). Further, the growth in test [7] was 15%.

On to `COc1cc2ncnc3c2cc1OCCCCCN(C)Cc1ccc(Br)cc1N3`, for which the growth in test [1] is 4.78% (active); in test [2] it was 60.6%; in test [4] it was 47.7%; in test [5], 56.9%; in test [6] it was 33.2%; in test [8] it was 68%. For the same compound, the growth in test [7] was 58.9%.

Regarding `CCc1cc2c(cc1N1CCC(N3CCOCC3)CC1)C(C)(C)c1[nH]c3cc(C#N)ccc3c1C2=O`, the growth in test [1] is -26.7% (active); in test [2], -19.3% (active); in test [4], 2.54% (active); in test [5], 13.8%; in test [6], -7.97% (active); in test [8] it was 5.22% (active). The growth in test [7] is 4.1% (active).

These data come from PubChem BioAssay (NCI).
